Assay outcomes deposited in PubChem by National Center for Advancing Translational Sciences (NCATS).
Sfp inh: blocks B. subtilis Sfp PPTase activity. Biochemical Sfp PPTase activity, qHTS. Potency, µM, for inactives: largest response in the series, negative = inhibition, most hits filed as inhibitors. 310,000 compounds, 3.5% hits. AID 1490;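 also: the enzyme is Sfp with the accession as filed and its product quenches rhodamine fluorescence; 0% = enzyme reaction without inhibitor and -100% = no enzyme wells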
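Buffer: 50 mM Hepes-Na pH 7.6, 10 mM MgCl2, 0.01% Nonidet P-40, 0.01% BSA. Enzyme 15 nM, pre-exposed to compound 15 min; substrates then added and fluorescence change tracked over 30 min.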
TrxR1 inh: rat TrxR1 inhibition; recombinant rTrxR1, NADPH fluorescence consumption, selenite substrate; Potency, µM (doses to about 114 µM), without a hit: top-dose activity change, negative = inhibition, hits mostly inhibitors; O89049; 390,000 compounds, 1% hits; also: nearly all actives have a fitted effect of over 65% in size
Target sequence (O89049 whole entry, looked up): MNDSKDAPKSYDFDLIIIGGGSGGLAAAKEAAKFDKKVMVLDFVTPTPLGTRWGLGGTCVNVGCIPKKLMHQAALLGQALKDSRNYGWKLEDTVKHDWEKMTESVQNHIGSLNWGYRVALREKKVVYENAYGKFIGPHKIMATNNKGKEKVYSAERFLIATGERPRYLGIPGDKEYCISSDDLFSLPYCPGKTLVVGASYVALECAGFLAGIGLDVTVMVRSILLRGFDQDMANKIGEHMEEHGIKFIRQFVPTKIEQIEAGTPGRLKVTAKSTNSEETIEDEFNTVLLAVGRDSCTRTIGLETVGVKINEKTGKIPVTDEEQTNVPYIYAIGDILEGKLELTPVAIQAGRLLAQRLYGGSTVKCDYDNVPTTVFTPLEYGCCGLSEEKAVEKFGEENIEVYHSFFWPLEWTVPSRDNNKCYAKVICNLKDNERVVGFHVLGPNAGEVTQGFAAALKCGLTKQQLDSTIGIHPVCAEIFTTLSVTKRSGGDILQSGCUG
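Rat TrxR1 (90 nM in the dispensed reagent) was pre-reduced with 400 uM NADPH for 5 min at room temperature, then incubated with compound for 15 min. After 400 uM selenite was added, NADPH fluorescence (Ex 340/Em 450 nm) was followed for 8 min.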
TrxR1 substrate: substrates of rat thioredoxin reductase 1 | O89049 | purified TrxR1 substrate turnover, NADPH consumption readout | Potency, µM (doses to about 114 µM), inactives show at the highest dose activity change, negative = substrate turnover | 390,000 compounds, 0.01% hits | AID 588456; also: nearly all actives have a fitted effect of over 50% in size
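Rat TrxR1, dispensed at 90 nM, was prereduced with 400 uM NADPH (final) for 5 min at ~22 deg C, then incubated with compound 15 min before 400 uM selenite. A first-read NADPH fluorescence drop versus no-compound background flagged substrates.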
VDR inhibitor: vitamin D3 receptor (human) inhibition. P11473. VDR-SRC2-3 peptide fluorescence polarization, 2 h. Potency, µM, without a hit: max response, negative = inhibition, actives largely listed as inhibitors. 400,000 compounds, 0.93% hits. AID 504847
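Two reagent solutions held at 4 deg C in the dark were dispensed, compounds pinned at 23 nl, and the mixture incubated 2 h at room temperature. Read-out: fluorescence polarization of VDR–SRC2-3 peptide binding.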
GLS inh: inhibitors of human glutaminase (GLS); GLS enzymatic activity, qHTS titration; O94925; Potency, µM (doses to about 45.5 µM), for inactives: top-dose activity change, negative = inhibition, usual class: inhibitors; 410,000 compounds, 0.21% hits; AID 624170
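Compounds were pin-transferred onto hKGA, after which L-glutamine (1 mM solution) and a detection mix of glutamate oxidase, HRP and Amplex Red were added. Initial and 30 min RT fluorescence reads were collected.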
GCN5L2 inh: blocks human GCN5L2 histone acetyltransferase | Q92830 | GCN5L2 HAT assay, ThioGlo1 CoA-SH fluorescence | Potency, µM (series often up to 58.9 µM), for inactives: at the top dose activity change, negative = inhibition, hits mostly inhibitors | 390,000 compounds, 0.21% hits | AID 504327
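Free CoA generated was detected with ThioGlo1 (50uM) fluorescence at Ex340nm/Em540nm, read immediately and after 20 min at room temperature. Enzyme, 20 nM in HEPES pH 7.5 buffer, saw compounds 15 min before adding 75uM H3(1-25) peptide and 70uM acetyl-CoA.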
An asterisk follows results filed as active; ? = inconclusive; · = not tested or not shown; ! = not active in a repeat; [ ] = another dose, or the depositor's remark. Rows were chosen to be rich in hits. Some 3.8% of all compounds tested hit in one or more screens of this group. Calls follow the shape of the dose curve; as a rule, active = well fitted curve in the direction sought with a large enough effect; inconclusive = small, poorly fitted or top-dose-only effect, or another doubt; inactive = no such curve, though single readings can be large; an effect the other way counts as inactive or inconclusive. Unless noted, % is scaled to controls: 0 for no effect and ±100 for the full control effect; potency is read from the fitted curve at half-maximal effect.

SMILES	Sfp inh	TrxR1 inh	TrxR1 substrate	VDR inhibitor	GLS inh	GCN5L2 inh
COc1ccc([C@H]2CC(=O)C=C(c3ccc(CNC(=O)OC(C)(C)C)cc3)C2)cc1	·	17%[57.1 µM]	3%[57.1 µM]	-10%	2%	-10%
CC(=O)c1sc(N2CCOCC2)nc1-c1ccccc1	-7%	7%[57.1 µM]	-5%[57.1 µM]	2%	1%	-1%
CCOc1cc(CNc2ccc(O)cc2)ccc1OCc1ccc(Cl)cc1Cl	?	28µM*	-21%	32µM*	-12%	-15%
CCc1ccc(/C=C/C(=O)c2ccc(N3CCOCC3)cc2)cc1	9%	-4%[57.1 µM]	3%[57.1 µM]	-11%	-9%	0%
CCOC(=O)/C=C/S(=O)(=O)c1ccc(NC(C)=O)cc1	40µM*	?	-4%	?	-10%	1%
COc1cc2c(cc1OC)C(c1ccccc1)N(C(=O)CCl)CC2 (stereo not drawn)	2%	4.5µM*	3%	-4%	1%	-16%
O=C(NNC(=O)c1cc2ccccc2oc1=O)c1ccccc1	50µM*	-16%	-15%	-21%	-7%	-5%
NC(=O)/C(=C/c1ccco1)NC(=O)c1ccc(Br)o1	·	11µM*	-4%	-6%	9%	·
COc1ccc(-c2ncc3ccccn23)cc1	79µM*	2%[57.1 µM]	7%[57.1 µM]	8%	7%	10%
COc1cccc(NS(=O)(=O)c2cc3c(cc2C)NC(=O)CO3)c1	15%	5%[57.1 µM]	1%[57.1 µM]	9%	-5%	-14%
Cc1nnc(SCC(=O)c2ccc([N+](=O)[O-])cc2)s1	50µM*	?	-3%	-24%	6%	9%
CC(O)[C@@H](O)[C@H]1CNc2nc(N)[nH]c(=O)c2N1 (stereo partly drawn)	·	106%	·	·	·	·
Cc1ccccc1OCC(O)Cn1c(SC(C)C)nc2c1c(=O)[nH]c(=O)n2C (stereo not drawn)	56µM*	0%	-2%	?	-9%	-11%
Cc1cccc(C)c1NC(=S)N/N=C1\CC2CC=CC12 (stereo not drawn)	?	-30%[57.1 µM]	2%	?	11%	-1%
CN1C(=O)Cc2cc(S(=O)(=O)CCC(=O)N3CCN(c4ccc(Cl)cc4)CC3)ccc21	·	10%[57.1 µM]	5%[57.1 µM]	17%	5%	-6%
COc1ccc(S(=O)(=O)NCC(c2ccco2)N2CCc3ccccc3C2)cc1 (stereo not drawn)	·	4%	-1%	5%	9%	-10%
COc1ccc2[nH]c(=O)c(CNc3ccc(C)cc3C)cc2c1	45µM*	?	21%	8%	?	-12%
COc1cc(N2CCCC2)c(OC)cc1/C=C(/C#N)c1cccc(F)c1	?	-7%	-9%	-13%	-1%	-14%
O=C(CSc1nnc(-c2ccc(C(F)(F)F)cn2)o1)Nc1ccccc1Cl	71µM*	-6%[57.1 µM]	2%[57.1 µM]	-12%	1%	-9%
COc1ccc(COC[C@H](C)[C@H](O)[C@@H](C)[C@H]2OC(=O)[C@@H]2C)cc1	8%	7.9µM*!	-3%	-19%	?	·
O=C(c1ccco1)N1CCN(c2ncnc3sc4c(c23)CCC4)CC1	79µM*	?	0%	11%	-1%	-4%
Cc1c2oc3c(C)ccc(C(=O)N[C@@H]4C(=O)N[C@H](C(C)C)C(=O)N5CCC[C@H]5C(=O)N(C)CC(=O)N(C)[C@@H](C(C)C)C(=O)O[C@@H]4C)c3nc-2c(C(=O)N[C@@H]2C(=O)N[C@H](C(C)C)C(=O)N3CCC[C@H]3C(=O)N(C)CC(=O)N(C)[C@@H](C(C)C)C(=O)O[C@@H]2C)c(N)c1=O	-5%	·	·	45µM*!	-14%	-6%
COC(=O)C(=C/C(C)=C/c1cccnc1)C(=O)OC	7%	56µM*	-7%	?	-8%	3%
